Consider 64 molecules from PubChem BioAssay AID2291 (The Scripps Research Institute Molecular Screening Center, 2010).

As a reminder, the inhibition is the change of the read-out against control, counted positive when it falls.

Each structure is given as a SMILES string. The campaign covered roughly 16,000 compounds. About 75 (0.5%) were called active. Shown is part of a subset that was picked to be rich in actives. Values without a mark were called inactive. No stated cut-off is given here; in the data, active means inhibition above about 30%; inactive means the rest.

In the assay the target is Protein phosphatase methylesterase 1 (Homo sapiens) (UniProt Q9Y570). In words: inhibitors of human PME-1 in Maybridge library (AID 2291). The conditions noted are these: recombinant PME-1, FP-Rh probe fluorescence polarization; at 9 µM; active compounds read high. Background: In fluorescence polarisation assays a small probe gives low polarisation when free and higher when bound to something large.
Sequence of Protein phosphatase methylesterase 1 (Homo sapiens) (Q9Y570 whole entry, looked up): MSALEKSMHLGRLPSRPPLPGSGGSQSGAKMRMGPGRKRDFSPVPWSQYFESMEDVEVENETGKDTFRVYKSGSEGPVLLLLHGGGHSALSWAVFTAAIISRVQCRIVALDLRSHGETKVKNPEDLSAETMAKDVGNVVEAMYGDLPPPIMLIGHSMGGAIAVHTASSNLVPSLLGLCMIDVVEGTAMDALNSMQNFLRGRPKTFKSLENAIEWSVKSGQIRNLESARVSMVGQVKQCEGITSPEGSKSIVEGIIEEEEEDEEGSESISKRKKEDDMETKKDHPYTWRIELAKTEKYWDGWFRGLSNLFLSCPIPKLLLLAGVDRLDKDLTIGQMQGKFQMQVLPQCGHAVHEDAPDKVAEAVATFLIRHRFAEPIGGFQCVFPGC
As for `O=S(=O)(Nc1ccc2[nH]ccc2c1)c1cccs1`, the inhibition is 3.17%. The value for `O/N=C(\c1ccccc1)c1ccccn1` was 1.61%; that for `NC(=O)c1ccccc1OCCOc1ccccc1C(N)=O` was -1.29%; that for `CCOc1cc(-c2cccs2)nc(N)n1` was 0.0895%.

Take `O=C(O)CSC(SCC(=O)O)c1ccc2c(c1)OCO2`: the inhibition is -0.753%.

For the molecule `COc1ccc(NC(=O)C2CC(C)=C(C)CC2C(=O)O)c(N2CCOCC2)n1` (centres undefined), the inhibition is 1.52%.

Take `COC(=O)c1ccccc1N(C)C(=O)c1cc(OC)c(OC)c(OC)c1`: the inhibition was 0.643%. Turning to `CC(C)(C)C(=O)OCC(N)=S`, the inhibition was -1.98%.

As for `O=C(O)C1CC2CC1CCC2O` (centres undefined), the inhibition is 4.17%. On to `O=C(Nn1cnnc1)c1cccs1`, for which the inhibition was 5.13%. The value for `O=C(Sc1ccccc1)c1ccc(C(F)(F)F)cc1` was -0.43%. Turning to `O=C(Nc1ccccc1)N1CCN(c2ncnc3sccc23)CC1`, the inhibition was 1.02%. The value for `Cc1nc(-c2nnc(SCC(=O)c3ccc(F)cc3)n2C)cs1` was 3.93%; that for `CCOC(=O)NN(C(=O)OCC)c1c(C)c(C)c(C)c(C)c1C` was -1.33%; that for `COC(=O)c1ccccc1NC(=O)c1ccc(Oc2cc(Cl)cc(Cl)c2)o1` was -2.65%. The value for `NC(CC(=O)O)c1ccccc1` (centres undefined) was 6.22%; that for `O=C(NCc1cccnc1)c1cnc2ccccc2n1` was 3.18%. The value for `Cn1cc(Br)c(-c2cccc(NC(=O)c3ccccc3Cl)c2)n1` was 5.94%. With `CCOC(=O)c1ccc2nc(C(F)(F)F)cc(N3CCN(Cc4ccccc4)CC3)c2c1`, the inhibition is -1.13%. The value for `O=S(=O)(c1ccc2c(c1)OCCO2)N1CCN(c2ccc(C(F)(F)F)cn2)CC1` was 27.1%; that for `CSc1nc(N)n(-c2ccccc2)n1` was 2.24%. The value for `O=C1CCN(Cc2ccccc2)C(=O)N1c1ccc2c(c1)CCO2` was 5.14%; that for `N#C/C(=C\c1ccsc1Sc1ccc(Cl)cc1)S(=O)(=O)c1ccc(Cl)cc1` was -9.13%.

For the molecule `N#C/C(=C\N1CCc2ccccc21)S(=O)(=O)c1ccc(C(F)(F)F)cn1`, the inhibition is 2.09%. The value for `COc1cc(NC(=O)COc2cc(Cl)c(Cl)cc2Cl)cc(OC)c1OC` was -4.1%; that for `Cn1cnc([N+](=O)[O-])c1N1CCN(C(c2ccccc2)c2ccccc2)CC1` was 0.986%. The value for `Cc1ccc(NC(=S)C(C#N)C(=O)N2CCCC2)c(C)c1` (centres undefined) was -4.1%; that for `Cn1c(S(=O)(=O)O)nc2ccccc21` was 3.94%; that for `Cc1cc(C)n(/N=c2\sc(-c3ccccc3)cn2C2CC3C=CC2C3)c(=O)c1C#N` (centres undefined) was 1.38%.

On to `Cc1ccc(S(=O)(=O)NC(=O)NCCSCc2ccco2)cc1`, for which the inhibition is 5.18%. For `N#Cc1c(N)nc2c3c1NC(O)(c1ccccc1)C(C#N)C3c1cc(Cl)ccc1O2` (centres undefined), the inhibition was -25.9%. The value for `CC(C)CC(NC(=O)OC(C)(C)C)C(=O)OCc1ccc(CC(=O)O)cc1` (centres undefined) was -2.54%. The value for `O=C(CN1C(=O)/C(=C/c2ccccc2Cl)N=C1c1ccccc1)c1ccccc1` was -14%; that for `Cc1ccc(OC(=O)c2nn(-c3ccccc3)nc2C)c([N+](=O)[O-])n1` was -1.37%.

Take `COc1ccc(CCN=C(C)c2cc(Cl)cc(Cl)c2O)cc1OC`: the inhibition is 0.059%. The value for `O=C1Nc2ccccc2C12NNC(=S)NN2` was 65.2% (active); that for `N#Cc1cccnc1NNC(=O)c1ccccc1C(=O)O` was -1.06%; that for `CCOC(=O)/C(=N/Nc1ccccc1)C(C)=N` was 1.95%. As for `CC(C)(C)c1ccc(NC(=O)c2ccco2)c(NC(=O)C(Cl)(Cl)Cl)c1`, the inhibition was 2.58%. As for `CN(NS(=O)(=O)CS(C)(=O)=O)c1ncccc1[N+](=O)[O-]`, the inhibition was 5.17%.

As for `CCOC(=O)c1cnc2c(S(=O)(=O)C(C)C)csc2c1Sc1cccc(Cl)c1`, the inhibition is 3.84%. The value for `COC(=O)c1sccc1Oc1ccc(Cl)cc1[N+](=O)[O-]` was 2.05%. For `CC(=O)Nc1cccc(-n2nnc(SCC(=O)c3cc(-c4ccccc4)no3)n2)c1`, the inhibition is -46.5%. The value for `OCCNC(=S)Nc1ccccc1-c1ccccc1` was 0.487%; that for `O=C(Nc1ccc(OCc2ccccc2)cc1)OCC1CN(Cc2ccccc2)CCO1` (centres undefined) was 5.09%.

Consider `CC(=O)Nc1cccc([N+](=O)[O-])c1`, for which the inhibition was 2.8%. For the molecule `O=C(O)c1ccccc1/C=N/Nc1cc(Cl)ccc1Cl`, the inhibition was 6.19%. The value for `COc1ccccc1NC(=O)c1ccc(C#Cc2ccccc2)o1` was -10.2%; that for `NC(=O)C1CCN(CC(O)CSc2ccc(F)cc2)CC1` (centres undefined) was 0.714%. Take `O/N=C/c1ccc(F)c(Cl)c1`: the inhibition is 2.78%. Regarding `N#CC(C#N)=C/C=C(/Sc1nc2cc(Cl)ccc2s1)c1ccc(Cl)cc1`, the inhibition is 3.07%. `O=[N+]([O-])c1ccc(N2CCC2)cc1`: the inhibition is 0.196%. The value for `OC1(C#Cc2ccccc2)CCN(Cc2ccccc2)CC1` was 4.15%; that for `COC(=O)c1scc(S(=O)(=O)Cc2ccco2)c1N/N=C(\C#N)S(=O)(=O)C(C)C` was 7.89%. The value for `Cc1cc(NCc2cccnc2)no1` was 1.95%; that for `CC(=O)Nc1ccc(C)cc1N=Cc1ccncc1` was 2.67%. For the molecule `CC(C)S(=O)(=O)/C(C#N)=C/c1ccccc1OC(F)(F)F`, the inhibition is 2.58%.

For the molecule `NNC(=O)CSc1nnc(-c2ccccc2)n1-c1ccccc1`, the inhibition is 3.4%. The value for `COc1cc(CC/C(C)=N/O)ccc1O` was 3.22%; that for `CCOC(=O)/C(C#N)=C/N/S(C)=N/N=C/c1ccc(N(C)C)cc1` (centres undefined) was 4.21%; that for `O=C1c2cc(S(=O)(=O)Oc3ccccc3)ccc2-c2ccc(S(=O)(=O)Oc3ccccc3)cc21` was 5.56%. The value for `O=C(NNC(=O)C1c2ccccc2Oc2ccccc21)c1cccc(F)c1` was 0.119%. The value for `O=S(=O)(NC1Cc2ccccc2C1)c1ccc(-c2csnn2)cc1` was 7.03%; that for `FC(F)(F)c1cccc(-n2c(-c3ccncc3)n[nH]c2=S)c1` was -4.3%.
